Several values for one entry are separate records, joined by “and”; a condition that tells them apart may be missing. Equal entries are not always repeated. This is part of a sample that, as a whole, favours compounds with a hit. Of some 79,000 tested, about 15% had one in any assay. Unmarked numbers belong to inactive results. Activity calls are given as the source filed them. Cut-off read from the data, not from the text of the source: active = growth inhibition above about 70%; inactive = the rest.
Legend:
[1] = NCI Yeast Anticancer Drug Screen. Data for the rad50 strain (AID 155);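 note: 0% = growth of vehicle-only cultures of the same strain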; details: S. cerevisiae rad50 strain growth inhibition, active compounds read high
Summary of the method: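 Relative growth inhibition (compound vs vehicle) was measured in yeast with a defined repair-gene alteration.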

[2] = NCI Yeast Anticancer Drug Screen. Data for the mec2-1 strain (AID 157); details: S. cerevisiae mec2-1 strain, active compounds read high
Summary of the method: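 Cells of the genetically defined mec2-1 yeast strain are incubated with test compound. Inhibition of growth is calculated against vehicle-treated controls.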

[3] = NCI Yeast Anticancer Drug Screen. Data for the sgs1 mgt1 strain (AID 161);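 note: 0% = growth of cultures given vehicle only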; details: S. cerevisiae sgs1 mgt1 strain, active compounds read high
Summary of the method: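 Test agents were incubated with a DNA-repair-mutant yeast strain. Growth was then read and compared against vehicle-treated controls.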

[4] = NCI Yeast Anticancer Drug Screen. Data for the cln2 rad14 strain (AID 165);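 note: 0% = growth equal to vehicle treated cultures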; details: S. cerevisiae cln2 rad14 strain, active compounds read high
Summary of the method: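 The screen exposed genetically defined yeast (cln2 rad14) to test compounds and scored growth inhibition relative to vehicle-treated controls.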

[5] = NCI Yeast Anticancer Drug Screen. Data for the mlh1 rad18 strain (AID 175); details: S. cerevisiae mlh1 rad18 strain growth inhibition, active compounds read high
Summary of the method: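 Compound-treated yeast growth, normalised to vehicle controls. Strain bears defined DNA repair mutations.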

[6] = NCI Yeast Anticancer Drug Screen. Data for the bub3 strain (AID 167); details: S. cerevisiae bub3 mutant strain, active compounds read high
Summary of the method: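 Screening used yeast with an engineered genetic alteration affecting cell cycle control. Compound-exposed cultures were compared with vehicle cultures, and reduced growth was taken as inhibition.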

[7] = at 5.0 µM (retest, dose inferred, filed as 0.5)
[8] = at 50.0 µM (retest, dose inferred, filed as 5.0)

SMILES	growth inhibition [1, 7]	growth inhibition [1, 8]	growth inhibition ([1]; at 50.0 µM)	growth inhibition [2, 7]	growth inhibition [2, 8]	growth inhibition ([2]; at 50.0 µM)	growth inhibition [3, 7]	growth inhibition [3, 8]	growth inhibition ([3]; at 50.0 µM)	growth inhibition [4, 7]	growth inhibition [4, 8]	growth inhibition ([4]; at 50.0 µM)	growth inhibition [5, 7]	growth inhibition [5, 8]	growth inhibition ([5]; at 50.0 µM)	growth inhibition [6, 7]	growth inhibition [6, 8]	growth inhibition ([6]; at 50.0 µM)
Cc1cc(NS(=O)(=O)c2ccc(NCc3c4ccccc4nc4cc(Cl)ccc34)cc2)no1	26%	97% (active)	98.2% (active)	22%	99% (active)	98.5% (active)	27%	99% (active)	98.5% (active)	6%	97% (active)	97.3% (active)	9%	97% (active)	98.2% (active)			
OC(COc1ccc(Cl)cc1)CN1CCN(c2cccc(Cl)c2)CC1 (stereo not given)				37%	100% (active)	93.9% (active)	80% (active)	100% (active)	98.5% (active)	20%	99% (active)	85.8% (active)	62%	99% (active)	96.3% (active)	25%	98% (active)	95.5% (active)
CCOC(=O)C(C=O)(C=O)c1ccccc1	6%	42%	71.5% (active)				7%	18%	61%	4%	24%	43.2%	-1%	32%	44.5%	-3%	14%	-36.4%
CC(=O)OC(CCl)C(C)[N+](=O)[O-] (stereo not given)				5%	96% (active)	98.5% (active)	7%	75% (active)	46.6%	6%	83% (active)	36.9%	5%	86% (active)	43.4%	6%	99% (active)	97.7% (active)
CCCCOC(=O)c1n[nH]c(C)c1N=NN(C)C				96% (active)	99% (active)	99% (active)	95% (active)	99% (active)	99.2% (active)	95% (active)	99% (active)	99.4% (active)	80% (active)	99% (active)	99.2% (active)	84% (active)	99% (active)	99.2% (active)
CCCNC(=O)N(CC(C)(C)C)S(=O)(=O)c1ccc(Cl)cc1				-2%	-10%	93.1% (active)	-2%	0%	68.3%	-4%	-17%	86.8% (active)	-5%	-97%	36.2%	7%	27%	99.5% (active)
O=Cc1c(I)cc(I)c(O)c1I				46%	99% (active)	98.7% (active)	79% (active)	100% (active)	97.9% (active)	42%	97% (active)	95.1% (active)	56%	97% (active)	97.3% (active)	44%	67%	96.8% (active)
CCc1cc2nc3c(=O)[nH]c(=O)nc-3n(CCN(CCO)CCO)c2cc1CC				10%	27%	30.6%	2%	15%	55%	2%	-6%	37%	2%	7%	81.9% (active)	2%	-7%	18.1%
CC1C2CCC3C4CC=C5CC(N(C)C)CCC5(C)C4CCC32CN1C (stereo not given)			-9.65% and 13.9% and -0.1%			-3.8% and 1% and -6.15%			-8% and 7.6% and -3.15%			7.25% and 0.15% and 30.5%			9.35% and 23.6% and -7.35%			-6.35% and 18.9% and 33.6%
CCCC(=O)OCC1CC2C=CC1C2 (stereo not given)	0%	-3%	-6.25%				0%	-1%	-18.3%	-7%	3%	79.2% (active)	-1%	-5%	-3.9%	-3%	2%	15%
CC(CN(C)C)C(=O)c1ccccc1 (stereo not given)			-3.95% and -8.85% and 34%			-43.7% and -18.4% and 16.6%			-4.85% and -15.9% and 18.1%			20.3% and -14.4% and 14.4%			0.3% and -18.9% and 23.1%			-23.1% and -11.6% and 18.4%
O=C(Nc1ccc(Cl)cc1Cl)C1C(=O)OC2(CCCCC2)OC1=O				38%	98% (active)	89.8% (active)	30%	97% (active)	55.6%	37%	98% (active)	62.8%	37%	97% (active)	87.2% (active)	45%	98% (active)	62.3%
C=C(C)C1(C(=O)OCC(Cl)(Cl)Cl)NC(=O)C(NC(=O)COc2ccccc2)=CO1 (stereo not given)	26%	66%	94.8% (active)	4%	68%	86.8% (active)	8%	56%	94.5% (active)	6%	31%	61.1%	3%	51%	93% (active)			
O=C(Nn1c(-c2ccccc2)nc2ccccc2c1=O)c1ccccc1O				-14%	51%	64.2%	3%	59%	79.5% (active)	9%	59%	77.8% (active)	-1%	79% (active)	69.8%	-11%	80% (active)	78.2% (active)
CCOC(CC)C(O)(c1ccc(N(C)C)cc1)c1ccc(N(C)C)cc1 (stereo not given)	-2%	94% (active)	98.3% (active)				0%	95% (active)	98.6% (active)	-3%	63%	97.5% (active)	1%	98% (active)	98.2% (active)	4%	88% (active)	98.7% (active)
O=CC(O)C(O)C(O)C(O)C(O)CO (stereo not given)			-13.5% and 36% and -23.8%			-1.55% and -10.8% and -7.35%			-8.85% and -1.5% and -6.45%			-56.4% and -44.2% and -19.8%			-12.4% and 19.2% and 4.25%			7.5% and 25.1% and -0.4%
[Cl][Co][Cl].[NH-]CC[N-]CC[N-]CC[NH-]			29.6% and -6.2% and 5.8%			16.8% and -10.4% and 22.6%			13.9% and 16.4% and 32.5%			28.4% and 16.1% and 18.5%			6.35% and 12.3% and 47%			14.1% and 19.4% and 25.4%
CC(NC(=O)OC(C)(C)C)C(=O)NC(Cc1ccccc1)C(=O)NCC(=O)Oc1c(Cl)c(Cl)c(Cl)c(Cl)c1Cl (stereo not given)	30%	66%	65.4%				41%	72% (active)	77% (active)	27%	55%	46.5%	68%	79% (active)	73.4% (active)	35%	61%	56.5%
CCOC(=O)/C(=C\N1C(=O)/C(=C\C(C)=C\c2ccccc2)SC1=S)C(=O)c1ccccc1	-8%	0%	55%				-3%	14%	52.5%	-18%	2%	57%	-2%	20%	77% (active)	-8%	39%	70.2% (active)
C=CCCCN1C(=O)C2C3c4ccccc4C(C=O)(c4ccccc43)C2C1=O (stereo not given)	29%	25%	32.1%				0%	23%	27.9%	16%	12%	29.6%	27%	35%	3.25%	26%	17%	4.65%
NC(CC(=O)O)c1ccccc1 (stereo not given)			6.2% and -0.2% and -0.5%			8.8% and -3.45% and -4.3%			-5.95% and 2.35% and -0.05%			14.2% and -33.1% and -4.9%			-8.9% and 9.75% and -24.9%			-12.7% and -10.4% and -18.2%
COC(O)C12OC3CO[Si](C(C)C)(C(C)C)O[Si](C(C)C)(C(C)C)OC3C1Oc1nc(=O)ccn12 (stereo not given)	10%	98% (active)	88.7% (active)				-25%	98% (active)	86.5% (active)	1%	97% (active)	86.7% (active)	15%	98% (active)	-69.8%	-4%	98% (active)	87.5% (active)
